This excerpt belongs to a sample that is enriched for hits.
FECH block = blocks human mitochondrial ferrochelatase activity; P22830; purified FECH, Ni-mesoporphyrin absorbance 550 nm; calls only at 10 µM (by protocol); 3.3% of 20,000 active;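 active means enzyme reaction rate more than 3 SD below the solvent-only control wells on the same plate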;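 further: lower slope than DMSO wells means FECH inhibition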
Target sequence (P22830 whole entry, looked up): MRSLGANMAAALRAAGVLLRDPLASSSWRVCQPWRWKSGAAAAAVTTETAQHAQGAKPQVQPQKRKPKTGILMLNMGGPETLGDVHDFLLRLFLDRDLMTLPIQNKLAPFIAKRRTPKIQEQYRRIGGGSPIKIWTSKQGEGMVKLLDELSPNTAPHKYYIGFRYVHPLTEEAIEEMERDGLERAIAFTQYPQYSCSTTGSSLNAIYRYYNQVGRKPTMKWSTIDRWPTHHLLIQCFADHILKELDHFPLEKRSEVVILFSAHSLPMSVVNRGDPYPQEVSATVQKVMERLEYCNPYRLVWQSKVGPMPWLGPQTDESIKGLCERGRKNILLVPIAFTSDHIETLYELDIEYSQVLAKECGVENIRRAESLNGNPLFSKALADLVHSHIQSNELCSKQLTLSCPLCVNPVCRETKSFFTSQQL
An asterisk follows results filed as active; i = inactive; + = active, no number.

SMILES | FECH block
CC(C)OCCCNc1nc(Nc2ccc(Cl)cc2)c2cnn(-c3ccccc3)c2n1 | +
CC(=O)c1ccc(NC(=O)c2nc3ccccc3n(C)c2=O)cc1 | i
Cc1ccc(N2CCCS2(=O)=O)cc1NC(=O)c1ccc(OC(C)C)cc1 | i
CN(CC1CCCCO1)C(=O)c1cccc(CC2CCNCC2)c1 (stereo not given) | i
COc1ccc(CNc2nc3nc(CNc4ccc(C)c(C)c4)cc(=O)n3[nH]2)cc1 | i
Cc1ccc(C)c(N2CCN(CCCNC(=O)c3nc4ccccc4n(C)c3=O)CC2)c1 | i
COc1cccc(Cn2c(CNS(=O)(=O)c3cnn(C(F)F)c3C)nc3cccnc32)c1 | i
CCc1cc(C(C)NS(=O)(=O)NCc2ccccc2)on1 (stereo not given) | i
Cc1cccc2[nH]c(CCn3ccnc3-c3ccc4nonc4c3)nc12 | i
CC(NC1CCN(c2ccc3c(c2)OCO3)CC1)c1cn2ccsc2n1 (stereo not given) | i
Cc1cc2nc(CSc3nnc(-c4cc(C)n(C)n4)o3)cc(=O)n2o1 | i
COc1cc(Cl)cc2c1OC=CC(C(=O)Nc1ccc(S(N)(=O)=O)cc1)=C2 | +
Cc1cc(NC(=O)Cc2ccc(F)cc2)n(-c2ncnc3c2cnn3-c2ccc(Cl)cc2)n1 | i
Cc1cc(N2CCCC2)nc(Nc2ccc(NC(=O)c3ccccc3C)cc2)n1 | i
Cc1ccc(-c2nc(CSc3nc(-c4cccnc4)cc(=O)[nH]3)c(C)o2)cc1 | i
Cc1cccc(-c2c(-c3ccccc3)ncn2CCN2CCOC2=O)c1C | i
Cc1ccc(C2=CC(c3ccc(Cl)cc3)n3nc(NC(=O)c4ccco4)nc3N2)cc1 (stereo not given) | +
COCCn1c(CNS(=O)(=O)c2cc(C)c(C)cc2C)nc2cccnc21 | i
COc1ccc(C)cc1NC(=O)CN1C(=O)CC(c2ccc(Br)s2)=Nc2ccccc21 | i
Cc1ccc(CNC(=O)c2[nH]cnc2C(=O)NC(C)C)o1 | i
CC(=O)Nc1cccc(-c2ccc3[nH]ncc3c2)c1 | i
CCOC(=O)c1ccc(NC(=O)CN2CCN(Cc3ccc(F)cc3Cl)S2(=O)=O)cc1 | i
Cc1ccc(S(=O)(=O)Nc2nc3n(n2)C(c2ccc(F)cc2)C=C(c2ccc(Cl)cc2)N3)cc1 (stereo not given) | i
CCOCc1nccc(-c2cc(C(=O)O)ccn2)n1 | +
Cc1ccc(NS(=O)(=O)c2ccc(N)c(S(N)(=O)=O)c2)c(C)c1 | +
SMILES | FECH block
O=c1cc(CNc2ccc(F)cc2)nc2nc(NCc3ccccc3)[nH]n12 | i
Cc1cccc(N2CCN(CCNC(=O)c3ccc(CN4C(=O)CCn5nccc54)cc3)CC2)c1C | i
Cc1cc(NC(=O)c2ccc(F)c(F)c2)n(-c2ncnc3c2cnn3-c2cccc(Cl)c2)n1 | i
CCCc1c(C)nc2ncnn2c1Sc1ccc(NC(=O)c2cccc(OC)c2)cc1 | i
CCCc1c(C)nc2ncnn2c1Sc1ccccc1NC(=O)c1ccc(C(C)(C)C)cc1 | +
CCc1ccc(NS(=O)(=O)c2ccc3c(c2)C(=O)NC3)cc1 | i
C=CCN(CC(=O)Nc1ccc(Cl)cc1F)Cc1ccccn1 | i
O=C(c1cn(-c2ccccc2)nn1)N1CCCOC(CN2CCOCC2)C1 (stereo not given) | i
Cc1cc(C)n2nc(CN(c3ccc(F)cc3)S(=O)(=O)c3ccc(Cl)cc3)nc2n1 | i
NS(=O)(=O)c1ccc(CCNC(=O)C2CCCN(c3nc4ccccc4[nH]3)C2)cc1 (stereo not given) | i
Cc1cccc(N(Cc2nc3nc(C)cc(C)n3n2)C(=O)C(C)(C)C)c1 | i
Cc1ccccc1-c1nc2nc(CNc3ccccc3F)cc(=O)n2[nH]1 | +
CCn1c(=O)n(Cc2ccncc2)c(=O)c2cnc(-c3ccc(OC)cc3)nc21 | +
COc1cccc(C(=O)N(Cc2nc3nc(C)cc(C)n3n2)c2cccc(C)c2)c1 | i
Cc1nc(CCNC(=O)CSCc2ccccc2Cl)cc(=O)[nH]1 | i
CC(c1cccc(-c2cccc3c(N)ccnc23)c1)N(C)C (stereo not given) | +
O=C(CN1CCN(Cc2ccccc2Cl)S1(=O)=O)Nc1ccc(Cl)cc1 | i
NS(=O)(=O)c1ccc(NC(=O)c2noc3c2CCCC3)cc1 | i
CCCc1cc(Sc2ccc(NS(=O)(=O)c3ccc(CC)cc3)cc2)n2ncnc2n1 | i
CCc1ccc(S(=O)(=O)N2CCN(Cc3nc4cccnc4n3-c3cccc(C)c3)CC2)cc1 | i
Cc1cccc(Nc2nc(NCCC3=CCCCC3)nc3c2cnn3-c2ccccc2)c1 | i
CS(=O)(=O)Nc1nc2n(n1)C(c1ccccc1Cl)C=C(c1ccc(Br)cc1)N2 (stereo not given) | i
Cc1cnc(C)c(-c2cccc(C(C)N3CCCC3)c2)n1 (stereo not given) | i
Cc1ccc(-c2cc(N3CCN(S(C)(=O)=O)CC3)ncn2)cc1 | i
COc1cccc(S(=O)(=O)N2CCN(Cc3nc4cccnc4n3-c3cccc(C)c3)CC2)c1 | i
SMILES | FECH block
Cc1ccc(C2=CC(c3c(F)cccc3Cl)n3nc(NS(=O)(=O)c4ccccc4)nc3N2)cc1 (stereo not given) | i
COc1ccc(S(=O)(=O)NCc2nc3cccnc3n2C2CC2)cc1 | +
CCCCN(CC)c1ncc(NS(=O)(=O)c2cc(Cl)ccc2OC)cc1C(=O)O | i
O=C1C[C@H]2CC[C@@H](CN1)N2C(=O)c1ccno1 | i
CCOC(=O)c1nn(C)c2c1CNCC2 | i
CN1C[C@@H](NC(=O)CC2CCCC2)C[C@H]1C(=O)NCc1ccccn1 | i
COc1ccc(Nc2nc(NCC(C)C)nc3c2cnn3-c2ccccc2)cc1 | i
CS(=O)(=O)N1CCN(c2cc(-c3cccc(F)c3)ncn2)CC1 | i
CC(c1cccnc1)N(C)C(=O)c1ccc(OCC(=O)N2CCCCC2)cc1 (stereo not given) | i
CCC(C)N1C(=O)c2c(NC(C)=O)c3cc(F)ccc3n2CC1(C)C(=O)NC1CCCC1 (stereo not given) | i
Cc1ccccc1-c1nc2nc(CNc3c(C)cccc3C)cc(=O)n2[nH]1 | i
CCCc1cc(=O)n2[nH]c(CNc3cccc(C)c3)nc2n1 | +
CCc1cc(Sc2ccc(NC(=O)Nc3cccc(F)c3)cc2)n2nc(C)nc2n1 | i
CN(C)C[C@@H]1CCN(c2nccc(C3CCCC3)n2)C[C@H]1O | i
CCCc1cc(=O)n2[nH]c(CNc3ccc(F)cc3)nc2n1 | +
CCCn1ccnc1-c1c(-c2ccccc2)ncn1[C@H]1CCCC[C@@H]1O | i
Cc1ccc(Nc2nc(NCC(C)O)nc3c2cnn3-c2ccccc2)cc1C (stereo not given) | i
CCCc1c(C)nc2ncnn2c1Sc1ccc(NS(=O)(=O)c2cc(OC)ccc2OC)cc1 | i
Cc1ccc(C)c(OCCN(C)C(=O)c2cc3ncc(CCO)cn3n2)c1 | +
CCC(=O)Nc1ccccc1-c1nnc(SC(CC)C(=O)Nc2ccccc2)[nH]c1=O (stereo not given) | i
O=C(CN1CCCN(Cc2ccc(Cl)cc2)S1(=O)=O)Nc1cccc(Cl)c1 | +
Cc1ccc(CN2CCCN(CC(=O)Nc3cc(C)ccc3C)S2(=O)=O)cc1 | i
Cc1ccc2nc(C3CCCN3Cc3cncn3C3CCCC3)[nH]c2c1 (stereo not given) | i
COc1ccc(Cl)cc1NCc1cc(=O)n2[nH]c(-c3ccccc3C)nc2n1 | i
CCC(C)Nc1nc(Nc2ccc(C)cc2)c2cnn(-c3ccccc3)c2n1 (stereo not given) | i
COc1cccc(NCc2cc(=O)n3[nH]c(NCc4ccc(F)cc4)nc3n2)c1 | i
O=C1CCS(=O)(=O)N1c1ccc(S(=O)(=O)NC2CCCCC2)cc1 | i
Cc1ccc(C)c(CN2CC(=O)N(Cc3ccc(Cl)cc3)c3ccccc3S2(=O)=O)c1 | +
CN(CC(=O)c1ccc(O)cc1)Cc1ccc(CO)o1 | i

Source: PubChem
